# Shown are actives, neighbours in structure and some others; about 0.43% of the full set was active somewhere.
# GLA spleen mod: inhibitors or activators of human alpha-galactosidase in spleen homogenate; Potency, µM (titrated, usually from 80 µM), inactives show top-dose activity change, negative = inhibition, actives largely listed as inhibitors; P06280; human spleen homogenate, 4MU-alpha-Gal fluorescence, 40 min; hit rate 0.008% among 240,000;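 also: potency is read from the fitted curve at half-maximal effect; 0% = enzyme with vehicle and -100% = no enzyme basal signal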
#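 qHTS titration in buffer at pH 5.0. Alpha-galactosidase activity in spleen homogenate was measured via 4-methylumbelliferone release from 1 mM fluorogenic substrate after 40 min at 37C and a pH 10 stop. AC50 came from Hill fits of control-normalized data.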
# GAA glycogen mod: GAA glycogen-cleavage inhibition or activation; P10253; recombinant GAA, glycogen substrate, Amplex Red glucose oxidase fluorescence; Potency, µM (titrated, usually from 76.4 µM), without a hit: at the top dose activity change, negative = inhibition, actives largely listed as inhibitors; hit rate 0.38% among 300,000;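 also: potency is read from the fitted curve at half-maximal effect; 0% = full enzyme reaction and -100% = no-enzyme basal signal; the screen sought inhibitors and activators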
#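 Natural-substrate format: glycogen cleavage by 4 nM human enzyme, glucose read by Amplex Red coupling (Ex 573, Em 610 nm). Normalized to enzyme and no-enzyme controls.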
# GLA inh pH 4.5: inhibitors of human alpha-galactosidase A at pH 4.5; activity change, negative = inhibition, % at 105 µM; purified enzyme, 4-MU-alpha-Gal fluorescence, pH 4.5; 230,000 tested, under 10 active;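 also: 0% = full activity with enzyme and -100% = basal without enzyme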
# Target sequence (P06280 whole entry, looked up): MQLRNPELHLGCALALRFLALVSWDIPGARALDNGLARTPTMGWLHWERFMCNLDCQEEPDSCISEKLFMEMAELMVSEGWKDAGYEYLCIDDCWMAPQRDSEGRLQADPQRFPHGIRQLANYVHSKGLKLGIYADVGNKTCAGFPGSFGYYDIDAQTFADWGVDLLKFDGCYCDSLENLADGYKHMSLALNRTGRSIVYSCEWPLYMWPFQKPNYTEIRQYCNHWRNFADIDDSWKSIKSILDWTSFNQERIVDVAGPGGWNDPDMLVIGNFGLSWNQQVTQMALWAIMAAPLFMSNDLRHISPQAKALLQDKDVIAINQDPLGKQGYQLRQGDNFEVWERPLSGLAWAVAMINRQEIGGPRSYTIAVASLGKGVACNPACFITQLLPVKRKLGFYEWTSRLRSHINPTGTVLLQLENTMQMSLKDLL
# N370S GC mod: inhibitors or activators of N370S glucocerebrosidase for Gaucher disease; Potency, µM (titrated, usually from 59.4 µM), for the others: at the highest dose activity change, negative = inhibition, most hits filed as inhibitors; AID 2101; N370S GC spleen homogenate, 4MU-glucoside fluorescence; hit rate 0.092% among 330,000;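 also: potency is read from the fitted curve at half-maximal effect; 0% = full enzyme activity and -100% = no enzyme basal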
# GAA spleen mod: inhibits or activates alpha-glucosidase in human spleen homogenate | Potency, µM (series often up to 79.9 µM), without a hit: at the top dose activity change, negative = inhibition, actives largely listed as inhibitors | human spleen homogenate, 4-MU-alpha-glucoside fluorescence | hit rate 0.006% among 240,000 | AID 2112;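 also: potency is read from the fitted curve at half-maximal effect; 0% = enzyme with vehicle and -100% = no enzyme basal signal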
#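 AC50 values come from Hill-equation fits of concentration-response data, normalized to no-enzyme and full-activity controls. Enzyme source: 1 ug human spleen homogenate; 1 mM fluorogenic 4-MU glucoside, pH 5.0 citrate buffer, 37 C, 40 min.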
# GAA inhib: inhibitors of human lysosomal alpha-glucosidase; P10253; purified human GAA, 4-MU-alpha-glucoside fluorescence; Potency, µM (series often up to 76.9 µM), inactives show top-dose activity change, negative = inhibition, hits mostly inhibitors; hit rate 0.005% among 200,000; AID 1466;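 also: potency is read from the fitted curve at half-maximal effect; plate controls were uninhibited enzyme wells for no effect and no-enzyme background for full effect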
#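 Activity normalized between no-enzyme (basal) and enzyme-only wells. Conditions: 4 nM human enzyme, 400 uM fluorogenic substrate, citrate/phosphate pH 5.0 with Tween-20, 20 min room temperature, compounds up to 77 uM.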
# * = called active by the depositor; ? = inconclusive; nt = not tested or not shown; ! = repeats disagree; [ ] = another dose, or the depositor's remark. Calls follow the shape of the dose curve; as a rule, active = well fitted curve in the direction sought with a large enough effect; inconclusive = small, poorly fitted or top-dose-only effect, or another doubt; inactive = no such curve, though single readings can be large; an effect the other way counts as inactive or inconclusive.
SMILES,GLA spleen mod,GAA glycogen mod,GLA inh pH 4.5,N370S GC mod,GAA spleen mod,GAA inhib
CCOc1cc(/C=C2\SC(N)=NC2=O)ccc1O,nt,10µM*,nt,-3.6%,nt,nt
Cn1c(SCC(=O)CC(=O)Nc2ccccc2)nnc1-c1ccc(O)cc1,1.2%,0.7%,2.5,14.1µM*,-0.6%,1.9%
Cc1ccccc1-c1nccc(Nc2ccc(F)cc2)n1,-7.7%,nt,nt,20µM*,-4.8%,nt
Cc1ccc(-c2nc(C#N)c(NCC3CCCO3)o2)cc1 (centres undefined),10.2%,?,5.5,-1.5%,4.8%,14.2%
COc1ccc(-c2ccc3c(N)c(C(=O)NCc4ccc(Cl)cc4)sc3n2)cc1,nt,2.5%[76.3 µM],nt,nt,nt,nt
Cc1ccc(CCNC(=O)C2CCCN(S(=O)(=O)c3ccc4c(c3)oc(=O)n4C)C2)cc1 (centres undefined),nt,12.3%[76.3 µM],nt,nt,nt,nt
CCC(C)NC(=O)Cn1c(=O)n(CCCC(=O)NCc2ccc(C)cc2)c(=O)c2ccccc21 (centres undefined),nt,16.4%[76.3 µM],nt,nt,nt,nt
Cc1cc(O)c(C(C)C)cc1N=C1CSC(=O)N1,5.0%,17.6µM*,-5.6,1.6%,7.7%,5.1%
C[C@@]12CC[C@H]3OC(=O)C=C3C1CC[C@@]13CC(CCC12)[C@](CO)(O[C@H]1O[C@H](CO)[C@@H](O)[C@H](O)[C@H]1O)C3 (some centres undefined),nt,nt,nt,17.8µM*,nt,nt
CC(C)(C)C(=O)C1C(=O)c2ccccc2C1=O,-6.9%,nt,nt,14.4%,-0.2%,nt
C(=N\N1CCN(C2c3ccccc3-c3ccccc32)CC1)/c1ccncc1,-1.5%,-9.5%,-6.5,-11.9%,-5.1%,2.5%
Cc1ccnc(Nc2nc(-c3ccc(O)c(O)c3)cs2)c1,nt,6.31µM*,nt,1.3%,nt,nt
O=C(NNC(=O)c1ccccc1F)C1=NN(c2ccccc2)C(=O)CC1,nt,50.1µM*,nt,-3.5%,nt,nt
Nc1[nH]nc2nc3ccccc3cc12,5.9%,?,-1.5,9.3%,-4.3%,-0.8%
COCCCNC(=O)C1CCN(Cc2nc(-c3ccc(OC)c(OC)c3)oc2C)CC1,nt,12.0%[76.3 µM],nt,nt,nt,nt
COc1ccc(NC2=C(Cl)C(=O)N(c3ccccc3)C2=O)c(OC)c1,-9.9%,2.5%,nt,11.5%,-6.8%,-9.5%[15.4 µM]
COC(=O)N[C@@H](CCc1ccccc1)/C(C(=O)OC)=C(\C)NCc1ccccc1,-28.2%,nt,-15.2,2.1%,3.5%,nt
CCOC(=O)C1=C(C)N=C2c3ccccc3C(=O)C2C1c1ccc(Cl)cc1 (centres undefined),-1.5%,-29.1%,0.7,-5.2%[12.8 µM],-10.2%,-3.3%
Cc1ccc(S(=O)(=O)Nc2cc(Cl)c(O)cc2C)cc1,-2.2%,22.4µM*,-3.6,4.5%,6.6%,-10.4%
COc1ccc(OC)c(-c2cc(C(=O)NC(C)c3ccccc3)no2)c1 (centres undefined),nt,7.3%[76.3 µM],nt,nt,nt,nt
O=C(N/N=C1/C[C@@H](O)[C@@H](O)[C@@H]2[C@@H]3C(=O)N(C[C@@H]4CCCO4)C(=O)[C@H]3CC[C@@H]12)OCc1ccccc1,-2.5%[17.5 µM],nt,nt,-14.3%[12.8 µM],6.4%[17.4 µM],nt
CO/N=C\[C@@H](NS(=O)(=O)c1ccc(C)cc1)[C@H](C)/C=C\CC(=O)OC,2.0%[17.5 µM],nt,nt,3.6%[12.8 µM],-1.2%[17.4 µM],nt
CCCCn1c(C)cc2cc(O)ccc21,-5.0%,31.6µM*,-5.5,-1.6%,-4.5%,0.8%
CN(C)c1ccc(CN(CC2CCCO2)C(=O)COc2ccc(Cl)cc2)cc1 (centres undefined),nt,-23.5%[76.3 µM],nt,nt,nt,nt
CO[C@@H]1COC(=O)C/C=C\[C@H](C)COC(=O)[C@H](C)NC(=O)C/C=C\[C@H]1C,9.3%[17.5 µM],nt,nt,-7.0%[12.8 µM],-1.4%[17.4 µM],nt
SMILES,GLA spleen mod,GAA glycogen mod,GLA inh pH 4.5,N370S GC mod,GAA spleen mod,GAA inhib
COc1ccc(Cn2c(C)nnc2-c2cnn(C)c2N)cc1,28.2µM*,-0.7%,12.4,5.1%,?,4.8%
COc1ccc(Br)cc1CNC(=O)Nc1cccs1,1.9%,?,0.8,-19.0%,-18.2%,-7.7%
Cc1cc(C)c2c(-n3cccc3)c(C(=O)NNS(=O)(=O)c3ccc(Br)cc3)sc2n1,6.4%,17.8µM*,-4.9,?,-5.7%,-5.2%
Fc1ccccc1-c1nc(NCc2ccccc2)c2ccccc2n1,4.8%,-12.2%,-18.3,12.6µM*,-16.6%,nt
CNC(=O)CN1C(=O)c2cccc3cccc1c23,-10.6%,5.7%,-1.3,2.9%,-13.1%,-1.4%
COc1ccc(NCCNc2ccc(OC)cc2)cc1,-0.3%,7.88µM*,5.3,5.4%,-9.2%,0.7%
O=C(NN=C1C2CC3CC(C2)CC1C3)c1ccncc1,-4.9%,?,-9.1,6.8%,-11.5%,4.0%
CCn1cnc2cc(NCc3cccc(OC)c3O)ccc21,-8.0%,15.7µM*,0.6,17.4%,-4.5%,1.1%
CSc1ccc2c(c1)[C@H](N1CCN(C)CC1)Cc1ccccc1S2,8.1%,nt,-9.3,12.6µM*,6.0%,nt
COCCNc1nc(-c2ccccc2Cl)nc2ccccc12,-7.1%,nt,nt,7.94µM*,-4.8%,nt
O=[N+]([O-])c1cc2nc(O)c(O)nc2cc1[N+](=O)[O-],-3.0%,nt,-10.3,12.6µM*,-9.9%,nt
Cc1cc(Nc2ccccc2)n(-c2ccccc2)n1,2.9%,12.5µM*,-2.8,-3.2%,-1.8%,-6.6%
NC(=Nc1ccccc1)NC(=O)c1nc(Cl)c(N)nc1N,0.3%,nt,-2.4,1.5%,-2.3%,nt
COC(=O)Cc1ccc(O)c(N)c1,0.5%,5.62µM*,5.8,7.5%,6.0%,4.3%
O=c1c2ccccc2nc(COc2ccccc2)n1/N=C/c1ccc(O)c(O)c1,-15.5%,15.8µM*,-6.3,0.0%,-6.0%,nt
O=C1C=CC2=C3c4cc(O)c(O)cc4C[C@@]3(O)COC2=C1,2.7%,nt,2.1,-8.4%,4.7%,nt
COc1cc(-c2cc(=O)c3c(O)c(OC)c(OC)c(O)c3o2)ccc1O,-1.3%,22.4µM*,-1.0,-13.5%,-24.9%,nt
O=C(O)c1ccc(-c2nc(-c3ccc(Cl)c(Cl)c3)cs2)cc1,-3.9%,6.4%,-1.2,13.3%,7.3%,1.7%
CC(C)CC1Nc2ccc(C(=O)NCCCN3CCCCC3C)cc2NC1=O (centres undefined),nt,12.6µM*,nt,-5.9%,nt,nt
CCOC(=O)Cc1csc(NC(=O)Cc2ccc(Cl)cc2)n1,1.3%,-3.2%,-6.7,-9.1%,-5.6%,nt
COc1cc2c(cc1OC)C1O[C@](CCCCN3C(=O)c4ccccc4C3=O)(C2)OC2=C1C(=O)CC(C)(C)C2,nt,-6.9%[15.3 µM],nt,0.4%[12.8 µM],nt,nt
O=c1[nH]c(CN2CCN(CCO)CC2)nc2ccccc12,-7.5%,2.8%,6.4,2.0%,-12.5%,-4.5%
COc1ccc(S(=O)(=O)NNC(=O)c2cc3cc4ccccc4nc3s2)cc1,-12.1%,12.5µM*,-13.6,-20.9%,0.1%,?
